Out of some 48,000 compounds screened, about 13,000 (27%) showed an effect of 50% or more. Some of the results follow.

The experiment concerns Wolbachia pipientis. Briefly: Anti-Wolbachia Cell-Based Screen. As to conditions: 5 µM. More on the design: scale not given: in the data most compounds retested in dose-response had high values. The class given is functional.
For `COCCN1CCN(CC(O)c2cc(OC)ccc2OC)CC1` (stereo not drawn), the “Percent Effect” value is 7.391%.

Regarding `CCc1nc(C2CCCN2C(=O)CCc2c(C)noc2Cl)no1` (stereo not drawn), the “Percent Effect” value came out at 102.7%.

Consider `O=C(N1CCCC1)N1CCn2c(Cn3cccn3)cnc2C1`, for which the “Percent Effect” value is on record as 0.9982%.

Turning to `CCNC(=O)c1ccc(CNCc2c(C)nn(C)c2N(C)C)cc1`, the “Percent Effect” value amounted to 0.7448%.

As to `Cn1nccc1CCNC(=O)[C@H]1CNC[C@H](C(=O)N2CCCC2)C1`, the “Percent Effect” value was 89.07%.

On to `Cc1ncsc1CN1CCn2c(COc3cccnc3)cnc2C1C.O=C(O)C(F)(F)F.O=C(O)C(F)(F)F` (stereo not drawn), for which the “Percent Effect” value is -6.197%.

Consider `O=C(c1ccc(Cl)cc1)N1CCn2c(nn(-c3ccc(Cl)cc3)c2=O)C1`, for which the “Percent Effect” value turned out to be 107.9%.

As to `CC(Oc1cc(Cl)cc(Cl)c1)C(=O)NCCC(=O)N(C)C` (stereo not drawn), the “Percent Effect” value is listed as 99.28%.

Turning to `O=S(=O)(NCCCN1CCCC1)c1cc(F)cc(F)c1`, the “Percent Effect” value is recorded as -0.6955%.

`c1ccc(-c2nc(CCNCc3cccnc3)co2)cc1`: the “Percent Effect” value is 108.2%.

As to `CN(CCOc1ccc(F)cc1)S(=O)(=O)N1CCOCC1`, the “Percent Effect” value turned out to be -1.618%.

Regarding `CC(C)N1CCC(C(=O)NC[C@H]2CCc3ccccc3O2)CC1`, the “Percent Effect” value is -3.949%.

For `O=C(C1CCC1)N1CCC2(CCN(Cc3cccc(F)c3)CC2)CC1.O=C(O)C(F)(F)F`, the “Percent Effect” value is recorded as 18.44%.

In the case of `COc1cc2c(cc1CNC(=O)C(C)n1ccnc1C(C)C)OCCO2` (stereo not drawn), the “Percent Effect” value worked out at -1.746%.

Consider `CCSCc1cccc(NC(=O)N(C)Cc2ncnn2C)c1`, for which the “Percent Effect” value is -22.36%.

Regarding `COc1cc(C(=O)N(C2CC2)C2CC(=O)NC2=O)ccc1C` (stereo not drawn), the “Percent Effect” value is -10.25%.

On to `CCOC(=O)N1CCN(c2nc(NC)c3ccccc3n2)CC1`, for which the “Percent Effect” value is -5.868%.

Regarding `COC(=O)NCC(=O)NCC1(c2c(F)cccc2F)CCCC1`, the “Percent Effect” value is on record as 1.826%.

With `O=C(c1ccc(=O)[nH]n1)N1CC(c2nc(Cc3ccccc3)no2)C1`, the “Percent Effect” value is reported as -16.23%.

On to `Cc1nnc(CN(C)CC(=O)N2CCCN(C3CCCC3)CC2)n1C`, for which the “Percent Effect” value is -1.28%.

`CC(C)NC(=O)C1CCN(c2nc3nc[nH]c(=O)c3s2)CC1`: the “Percent Effect” value is on record as 92.05%.

On to `Cc1cccc(-n2ncc(C(=O)N3CCn4c(C)nnc4C3)c2C)c1`, for which the “Percent Effect” value turned out to be -8.447%.

On to `COc1cc(C(=O)NC(C)C)nc2c(C)cc(F)cc12`, for which the “Percent Effect” value was determined as 104.7%.

As to `CC(=O)N1CCC(c2ccnc(Nc3ccc(C)cn3)n2)C1` (stereo not drawn), the “Percent Effect” value came to 111.1%.

For the compound `COc1cc2c(cc1OC)CN(Cc1ncccc1C(=O)O)CC2`, the “Percent Effect” value is -6.886%.

In the case of `CCOCC(=O)N1C[C@H]2CC[C@@H]1CN(C(=O)c1ccncc1)C2`, the “Percent Effect” value came to -0.6982%.

Regarding `CN1CCCCC12Cc1ccccc1CN(C(=O)c1ccccc1)C2` (stereo not drawn), the “Percent Effect” value is 117.9%.

On to `Cc1cc(CN(C)C(=O)NCc2ccnc(N(C)C)c2)no1`, for which the “Percent Effect” value stood at -11.21%.

As for `Cn1ccc(CN2CCCC(CNS(C)(=O)=O)C2)cc1=O` (stereo not drawn), the “Percent Effect” value came to 2.475%.

`COC(=O)[C@H]1CN(C(=O)NC(C)C)CCN1C(=O)c1cccs1`: the “Percent Effect” value is 13.93%.

Turning to `CC1(Cc2cccnc2)NCCc2[nH]cnc21` (stereo not drawn), the “Percent Effect” value is listed as 0.4171%.

Consider `CN(C)S(=O)(=O)N1CC[C@]2(C[C@H](Oc3cccnc3)CO2)C1.O=C(O)C(F)(F)F`, for which the “Percent Effect” value is recorded as -11.38%.

For `O=C(C[C@H]1[C@H]2CN(C(=O)c3cccnc3)C[C@@H]12)Nc1cccnc1`, the “Percent Effect” value was -0.113%.

With `O=C(C1SCCc2sccc21)N1CCC(O)CC1` (stereo not drawn), the “Percent Effect” value is recorded as -0.1428%.

On to `COCCOCC(=O)NC(C#N)c1cc(Cl)cc(Cl)c1` (stereo not drawn), for which the “Percent Effect” value was -3.504%.

For `CC(=O)N(C)C1CCCc2nc(C)sc21` (stereo not drawn), the “Percent Effect” value was -2.267%.

As for `CCn1ncnc1C1CC(=O)NCc2nc(N3CCOCC3)sc21` (stereo not drawn), the “Percent Effect” value is reported as 112.6%.

Take `c1cc(CNCC2CNc3ccnn3C2)cc(OC2CCCCC2)n1` (stereo not drawn): the “Percent Effect” value turned out to be 87.88%.

With `Cn1ccnc1-c1noc(NCc2ccc3c(c2)OCCO3)n1`, the “Percent Effect” value is on record as -0.6068%.

On to `Cc1cc(C)c(CNC(=O)N2CCCC2c2cc(C)on2)c(=O)[nH]1` (stereo not drawn), for which the “Percent Effect” value came to 104.6%.

For the compound `Cc1nc2ccccc2nc1CN1CCCCC1Cn1cncn1` (stereo not drawn), the “Percent Effect” value is on record as -2.917%.

In the case of `CCn1cc(C(=O)NCC(OC)c2cccc(Cl)c2)cn1` (stereo not drawn), the “Percent Effect” value was 4.602%.

Take `CNC(=O)CS(=O)(=O)C1CCN(S(=O)(=O)c2c(F)cccc2F)CC1`: the “Percent Effect” value worked out at 3.089%.

On to `CCc1nnc(Nc2cc(C)nc(C3CCN(c4ncccn4)C3)n2)s1` (stereo not drawn), for which the “Percent Effect” value amounted to 164.2%.

On to `Cc1cn2cc(C(=O)NC3CCCN(c4ncccn4)C3)ccc2n1` (stereo not drawn), for which the “Percent Effect” value was -3.56%.

As to `O=C(C1=CCCC1)N1C[C@H](OCc2cccnc2)[C@H]2OCCC[C@H]21`, the “Percent Effect” value is given as -3.807%.

Turning to `Cc1ccc(NC(=O)N2CCCC(O)(CO)CC2)cc1Cl` (stereo not drawn), the “Percent Effect” value is -14.19%.

With `Cc1ccc(CNC(=O)c2cc(CN3CCC(O)CC3)on2)s1`, the “Percent Effect” value is reported as -1.351%.

`Cc1ccc(NC2CCN(C(=O)c3ccncc3)CC2)nn1`: the “Percent Effect” value was 119.5%.

For the compound `CC(=O)Nc1sccc1C(=O)C(C)(C)C`, the “Percent Effect” value stood at 20.74%.

As to `Cc1oc(NC(=O)C(C)N2CCN(CCO)CC2)c(C#N)c1C` (stereo not drawn), the “Percent Effect” value is 14.13%.

Take `COc1ncccc1NC(=O)N(Cc1ccc(C)o1)C1CC1`: the “Percent Effect” value is listed as -9.414%.

In the case of `CCCN(CCc1ccccn1)C(=O)CCc1cnn(C)c1`, the “Percent Effect” value was found to be 95.46%.

(Values after ChEMBL document CHEMBL3988442, “University of Dundee, Small-Polar-MMV Screening Library” (2021).)
